# Compound activity deposited in PubChem BioAssay by National Center for Advancing Translational Sciences (NCATS).
# Sampled rows, rich in hits. Any-hit rate of the full collection: about 8.7%.
# G9a inh – qHTS Assay for Inhibitors of Histone Lysine Methyltransferase G9a; G9a H3K9 monomethylation, AlphaScreen, 2 h; Potency, µM (top dose mostly 102 µM), for the others: at the top dose activity, negative = inhibition, hits mostly inhibitors; 350,000 compounds, 8.8% hits; AID 504332, 2011; note: % is set by controls: 0 for no effect and ±100 for the full control effect; nearly all actives have a fitted effect of over 75% in size
#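 Readings reflect AlphaScreen signal from monomethyl-H3K9 antibody detection. HMT at 20 nM; substrate b-H3K9 500 nM; cofactor SAM 20 uM; 2 h RT reaction; compounds tested as titrations in qHTS with 15 min preincubation.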
# Sfp inh – qHTS Assay for Inhibitors of Bacillus subtilis Sfp phosphopantetheinyl transferase (PPTase). 310,000 compounds, 3.5% hits. Biochemical Sfp PPTase activity, qHTS. 4'-phosphopantetheinyl transferase ffp (Bacillus subtilis), Q9F4F7. Potency, µM, for inactives: largest response in the series, negative = inhibition, actives largely listed as inhibitors;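 note: the enzyme is Sfp with the accession as filed and its product quenches rhodamine fluorescence; 0% = enzyme reaction without inhibitor and -100% = no enzyme wells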
#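 Step 1, compound plus 15 nM Sfp-PPTase, 15 min, room temperature. Step 2, add rhodamine-CoA (5 uM) and BHQ-2-YbbR (12.5 uM). Step 3, read 525/598 nm fluorescence at 0 and 30 min.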
# ALOX12 inh – Primary qHTS assay for inhibitors of human arachidonate 12S-lipoxygenase (ALOX12): Round 2. purified 12hLO, xylenol orange hydroperoxide absorbance. AID 1671190, 2021. Potency, µM (series often up to 108 µM), for the others: at the highest dose activity change, negative = inhibition, usual class: inhibitors. 580,000 compounds, 1.1% hits; note: % is set by controls: 0 for no effect and ±100 for the full control effect
#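 Purified human 12hLO (150 nM final) in 25 mM Hepes, 0.01% Triton X-100, pH 7.0 was preincubated 15 min at room temperature with compound. Then 40 uM arachidonic acid was added, 30 min. Hydroperoxide was read by Fe-XO absorbance ratio 573/405 nm.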
# BAZ2B inh – qHTS Assay for Inhibitors of BAZ2B; Bromodomain adjacent to zinc finger domain protein 2B (Homo sapiens), Q9UIF8; AlphaScreen BAZ2B-H3K14Ac peptide displacement; Potency, µM (top dose mostly 114 µM), without a hit: at the top dose activity change, negative = inhibition, hits mostly inhibitors; 360,000 compounds, 4.4% hits; note: % is set by controls: 0 for no effect and ±100 for the full control effect; nearly all actives have a fitted effect of over 60% in size
#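 AlphaScreen luminescence quantifies BAZ2B engagement of H3K14Ac peptide; the protein and biotinylated peptide are both at 50 nM final, buffer PBS pH 7.4 with 0.01% Tween-20, all steps at room temperature.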
# HP1b chromo inh – HTS for Inhibitors of HP1-beta Chromodomain Interactions with Methylated Histone Tails; Chromobox protein homolog 1 (Homo sapiens), P83916; AlphaScreen HP1-beta / biotin-H3K9me3 peptide binding; Potency, µM (series often up to 114 µM), for the others: at the highest dose activity change, negative = inhibition, hits mostly inhibitors; 390,000 compounds, 0.56% hits; AID 540317, 2011; note: nearly all actives have a fitted effect of over 70% in size
#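 HP1-beta protein (50 nM final) preincubated 30 min at room temperature with biotinylated H3(1-18)K9me3 peptide (50 nM) in PBS pH 7.4, 0.01% Tween-20, then compound added for 30 min. AlphaScreen streptavidin donor/nickel chelate acceptor beads (10 ug/mL final), 30 min dark, luminescence read.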
# JMJD2A Tudor – qHTS Assay for Inhibitors of JMJD2A-Tudor Domain | AlphaScreen JMJD2A-Tudor / H3K4me3 peptide binding | Potency, µM (top dose mostly 114 µM), without a hit: top-dose activity change, negative = inhibition, hits mostly inhibitors | 390,000 compounds, 4.4% hits | AID 504339, 2011; note: % is set by controls: 0 for no effect and ±100 for the full control effect; nearly all actives have a fitted effect of over 50% in size
# An asterisk follows results filed as active; ? = inconclusive; . = no result shown; ! = a repeat was not active; [ ] = another dose, or the depositor's remark. Calls come from the whole dose curve; as a rule, active = well fitted curve in the direction sought with a large enough effect; inconclusive = small, poorly fitted or top-dose-only effect, or another doubt; inactive = no such curve, though single readings can be large; an effect the other way counts as inactive or inconclusive. Potency is the fitted concentration of half-maximal effect.
SMILES,G9a inh,Sfp inh,ALOX12 inh,BAZ2B inh,HP1b chromo inh,JMJD2A Tudor
COc1ccc(N2C(=O)NC(=O)/C(=C/c3ccc(N4CCOCC4)cc3)C2=O)cc1,50.1µM*,50.1µM*,-21.0%,-6.0%,.,.
CC12CN3CC(C)(C[N+](C)(C3)C1)C2=O,.,.,-63.8%,.,.,.
CCOc1cccc(OCCOCCN2CCCC2)c1,?,-6.0%,?,?,?,7.94µM*
COc1cc2c(cc1-c1cnn(C)c1)NC(=O)C21CCN(C(C)=O)CC1,.,.,26.6%[176 µM],.,.,.
Cc1ccc(N2C(=O)NC(=O)C3(Cc4ccccc4N4CCCC43)C2=O)cc1 (stereo not given),8.91µM*,?,?,-1.5%,33.0%,-27.0%
C[C@@H]1CC[C@@]2(OC1)O[C@H]1C[C@H]3[C@@H]4CC=C5C[C@@H](O[C@@H]6O[C@H](CO)[C@@H](O[C@@H]7O[C@@H](C)[C@H](O)[C@@H](O)[C@@H]7O)[C@H](O)[C@@H]6O[C@@H]6O[C@@H](C)[C@H](O)[C@@H](O)[C@@H]6O)CC[C@]5(C)[C@@H]4CC[C@]3(C)[C@@H]1[C@H]2C,.,.,7.5%,.,.,.
COc1ccc2[nH]cc(CCNCc3cccnc3)c2c1,.,-9.8%,?,?,44.9%,-9.3%
CC/C(=N\Nc1ccccc1)c1c(O)n(C)c(=O)n(C)c1=O,22.4µM*,?,-20.8%,-29.5%,23.8%,-17.6%
Clc1ccc(OCCCN2CCCC2)cc1Cl,10µM*,7.5%,-34.8%,?,?,3.98µM*
Nc1ccc2c(c1)Cc1ccccc1-2,?,4.1%,-3.7%,50.1µM*,?,?
COc1cc2c(cc1OCCN(C)C)NC(=O)C21CCN(Cc2ccccc2)CC1,.,.,40.2%[176 µM],.,.,.
CCOc1ccc(-n2c(O)c(N=Nc3c(C)n(C)n(-c4ccccc4)c3=O)c(=O)[nH]c2=O)cc1,-42.2%,44.7µM*,39.3%,14.1µM*,30.5%,25.1µM*
CCCNC(=O)OC[C@H]1C[C@@H]2CCN1C[C@@H]2c1cc(C(CC)CC)nc(-c2ccncc2)n1,.,.,7.7%,.,.,.
Cc1cc(N(C)C)ccc1N=Nc1ccc(N)cc1,.,.,50.3%,.,44.7µM*,20µM*
CN(C)C(=O)OCc1n(C)cc[n+]1C,1.9%[59 µM],-5.4%,18.3%,9.5%,19.8%,-10.3%
CN1C(=O)N(C)C(=O)C2(Cc3ccccc3N3CCCC32)C1=O (stereo not given),10.9%[12.7 µM],-8.5%,?,-6.0%,26.9%,-20.4%
C/C(=N\Nc1cccc2ccccc12)c1c(O)n(Cc2ccccc2)c(=O)[nH]c1=O,1.58µM*,?,-29.7%,?,?,79.4µM*
COC(=O)c1c(C)n(Cc2ccccc2)c2ccc(O)cc12,8.91µM*,50.1µM*,15.8µM*!,-37.4%,37.8%,-15.4%
CN1CCN(C(=O)Cc2nc3ccccc3[nH]2)CC1,-34.8%,0.8%,9.7%[57.4 µM],9.7%,21.8%,-5.7%
N#CC(C#N)=Cc1cc(O)c(O)c(O)c1,8.91µM*,50.1µM*,?,.,.,.
CN(C)[C@@H]1C(=O)C(C(N)=O)=C(O)[C@@]2(O)C(=O)C3=C(O)c4c(O)cccc4[C@@](C)(O)[C@H]3[C@H](O)[C@@H]12,11.2µM*,44.7µM*,?,2.82µM*,3.98µM*!,1.41µM*!
Cc1nc(-c2ccccc2)cc([C@H]2CN3CC[C@H]2C[C@@H]3CNC(=O)NC(C)C)n1,.,.,25.1µM*,.,.,.
CCN1CCCCC12Cc1ccccc1CN(C(=O)Cc1ccc(O)cc1)C2 (stereo not given),.,.,7.5%[6.33 µM],.,.,.
COC(=O)[C@@H]1[C@@H](CO)[C@@H]2Cn3c(ccc(Br)c3=O)[C@H]1N2S(C)(=O)=O,.,.,-12.2%,.,.,.
CC[C@H]1CN2CC[C@H]1C[C@@H]2COC(=O)Nc1ccccc1,.,.,34.2%[176 µM],.,.,.
SMILES,G9a inh,Sfp inh,ALOX12 inh,BAZ2B inh,HP1b chromo inh,JMJD2A Tudor
COc1ccc(C(=O)N2[C@H]3CC[C@@H]2c2cnc(C)nc2C3)c(OC)c1,.,.,23.0%,.,.,.
CC(N)Cc1ccc2oc3ccccc3c2c1 (stereo not given),.,.,-6.8%,.,.,.
CC1=NOC2(CCCN(Cc3ccccn3)C2)C1 (stereo not given),.,.,31.2%[176 µM],.,.,.
COc1ccc(CNCCc2c[nH]c3ccccc23)cc1,.,.,0.631µM*,.,.,.
CCOC(=O)c1c(C)n(Cc2ccccc2)c2ccc(O)cc12,31.6µM*,50.1µM*,?,?,1.4%,?
O=C1/C(=C\c2ccc([N+](=O)[O-])cc2)N2CCC1CC2,?,-5.8%,-7.7%,?,-21.7%,-35.7%
CCOP(=S)(OCC)Oc1ccc2c(C)c(Cl)c(=O)oc2c1,50.7%[59 µM],8.1%,-3.5%,.,168.6%,131.5%
Cc1[nH]c(=S)c(C#N)c2c1CCCC2,1.78µM*,1.0%,?,?,39.3%,20µM*
COc1cccc(NC(=O)c2ccc[n+](C)c2)c1,39.8µM*,-0.9%,?,-25.2%,38.8%,?
C=CCn1c(=O)c(C=Nc2cccc([N+](=O)[O-])c2)c(O)n(CCCC)c1=O,70.8µM*,-14.8%,?,-35.8%[57.1 µM],-11.1%,?
COc1ccc2[nH]c(C)c(CCNCc3ccc(F)cc3F)c2c1,.,.,1µM*,.,.,.
Fc1ccc(NC(=S)NCCc2cnc[nH]2)cc1,.,.,20.1%,.,.,.
COc1cc2c(cc1OCC1CC1)NC(=O)C21CCN(Cc2cccc(O)c2)CC1,.,.,-10.2%[176 µM],.,.,.
COc1ccc(-c2n[nH]c(=S)n2-c2ccc3c(c2)OCCO3)cc1OC,.,?,?,-10.2%,8.2%,3.16µM*
CC(C)C1(C)N=C(c2nc3ccccc3cc2C(=O)O)NC1=O (stereo not given),7.8%[2.33 µM],-3.0%,?,-36.2%,30.0%,-21.4%
O=C(COc1ccccc1/C=C1/NC(=O)NC1=O)Nc1ccccc1,?,4.2%,-33.9%,-8.8%,-6.6%,-17.2%
O=[S+]1([O-])NC2(CCN(Cc3ccncc3)C2)COc2ccncc21 (stereo not given),.,.,8.0%[6.33 µM],.,.,.
CNC(=O)Oc1ccccc1OC(C)C,.,12.2%,0.9%,.,52.5%,-10.3%
C(#CCN1CCCCC1)COCc1ccccc1,.,5.1%,3.8%,-13.9%,49.2%,-4.5%
C[n+]1ccc(-c2cc[n+](C)cc2)cc1,.,.,?,.,19.2%,-12.4%
CC(=O)c1ccc(NC(=O)NC[C@H]2C[C@@H]3CCN2C[C@@H]3CN2CCSCC2)cc1,.,.,-26.2%[176 µM],.,.,.
Cc1oc2cc(OCC(=O)N3CCN(C)CC3)ccc2c(=O)c1Oc1ccccc1,.,.,-5.8%,.,.,.
